According to ChEMBL document CHEMBL4513141, “CO-ADD screening of NIH (USA) - Clinical Collection” (2021):
Potency and affinity values are given separately.

Test system: Staphylococcus aureus
Settings: Concentration 20 uM; ASSAY_TEST Inhibition of Bacterial Growth; detection method Absorption (OD600); MEDIA CAMHB; plate type 384well; NBS; CORNING #3640; time 18 hr

SMILES	Inhibition [%]
COC(=O)C1=C(C)NC(C)=C(C(=O)OC)C1c1ccccc1[N+](=O)[O-] [NIFEDIPINE]	16.67
CCOC(=O)c1ncn2c1CN(C)C(=O)c1cc(F)ccc1-2 [FLUMAZENIL]	-0.36
COc1cc(-c2ccc(=O)[nH]n2)ccc1OC(F)F [ZARDAVERINE]	7.7
Cl.O=C1CC[C@@]2(O)[C@H]3Cc4ccc(O)c5c4[C@@]2(CCN3CC2CC2)[C@H]1O5 [NALTREXONE HYDROCHLORIDE]	14.26
C[C@]12CC(C=O)=C(O)C[C@@H]1CC[C@@H]1[C@@H]2CC[C@@]2(C)[C@H]1CC[C@]2(C)O	4.66
C=C1C[C@@H]2[C@H](CC[C@]3(C)C(=O)CC[C@@H]23)[C@@]2(C)C=CC(=O)C=C12 [EXEMESTANE]	13.66
COc1ccc(C(CN(C)C)C2(O)CCCCC2)cc1.Cl (configuration not stated) [VENLAFAXINE HYDROCHLORIDE]	5.17
O=C(O)C(Cl)Cl [DICHLOROACETIC ACID]	11.87
C[C@]12CC[C@H]3[C@@H](CCC4=CC(=O)CC[C@@]43C)[C@@H]1CC[C@@H]2O [TESTOSTERONE]	-3.69
CN(C)CCC=C1c2ccccc2CCc2ccccc21.Cl [AMITRIPTYLINE HYDROCHLORIDE]	5.1
NC(=O)C[S+]([O-])C(c1ccccc1)c1ccccc1 (configuration not stated) [MODAFINIL]	3.29
c1ccc2c3c([nH]c2c1)CNCC3 [TRYPTOLINE]	7.42
